The test system of experiment [1] is Hepatitis C virus NS3 helicase. Nature of the experiment: HCV NS3 helicase inhibitors, primary screen, biochemical, fluorescence polarization, LOPAC1280 library (AID 687035; in the data active = inhibition above about 37%). The settings on record: Purified HCV NS3 helicase, Cy5-dT15 ssDNA binding fluorescence polarization; stronger effect = higher value; concentration not given here.
Experiment [2] in a line: Cy5 fluorescence quenching or enhancement artefacts, artefact control for HCV NS3 helicase inhibitor project, biochemical, LOPAC1280 (AID 687037). The note with it: Cy5-DNA-NS3h complex fluorescence interference counterscreen. In general terms: The purpose of a counterscreen is to sort out artefacts and off-target activity.
Experiment [3] can be described thus: stimulators of nuclear beta-catenin in C2C12, primary screen, imaging, WNT3A-conditioned medium, mouse C2C12, NPC library (AID 1117326; in the data active = nuclear beta-catenin stimulation mostly above about 4.2%, no sharp cut-off; inactive = mostly below about 10%). The settings on record: stronger effect = higher value.
Experiment [4] can be described thus: stimulators of insulin release from INS-1E, primary screen, cell-based, 5 mM glucose, NPC library (AID 1117329;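 active = compound raises insulin release from rat beta cells at 5 mM glucose, no numeric limit stated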). The note with it: rat INS-1E insulin secretion, at 10 µM, stronger effect = higher value.
A short description of experiment [5]: growth inhibition of GSK3B-pretreated HCT116 cells – cell-based, CellTiter-Glo, 0.2 to 20 µM (AID 1117336;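 active = compounds lowering colon cancer cell viability after pretreatment blocking the GSK3B kinase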). The settings on record: HCT116 viability after GSK3B inhibitor, at 20 µM, stronger effect = higher value. A general note: Cellular ATP, detected with luciferase, serves as a proxy for viable cell number.
Experiment [6] can be described thus: inhibition of endothelial tube formation, primary screen, imaging, VEGF stimulated, CD31 staining, tube area, NPC library (AID 1117340;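 active = compound that reduces growth-factor-driven endothelial tube area in a mixed cell culture, no cutoff stated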). The note with it: VEGF-stimulated ADSC/ECFC co-culture, at 10 µM, stronger effect = higher value.
A short description of experiment [7]: glucagon-like peptide 1 release enhancers, primary assay, NCI-H716 cell line, NPC library (AID 1117341;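 active = compound raises GLP1 secretion from the human gut endocrine cells, with no numeric limit stated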). The settings on record: NCI-H716 cells, at 10 µM, stronger effect = higher value.
Experiment [8] can be described thus: HCT116 colon cancer cell growth inhibition, primary screen, CellTiter-Glo luminescence, NPC library (AID 1117342;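 active = compounds that lower survival of HCT116 colon cancer cells in the luminescence readout, no numeric limit stated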). The note with it: at 20 µM (top of the series).
Experiment [9] is described as follows: CellTiter-Glo luminescent readout of SW480 viability loss, NPC library primary (AID 1117343;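 active = compounds that lower viability of the colon cancer cells in the luminescence readout, with no numeric limit stated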). The note with it: CellTiter-Glo luminescence; at 20 µM (top of the series) unless noted.
A short description of experiment [10]: decreased DLD-1 cellular survival, CellTiter-Glo luminescent readout, NPC compound collection, primary HTS (AID 1117346;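 active = compounds that lower survival of DLD-1 colon cancer cells in the luminescence readout, no cutoff given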). The note with it: DLD-1 viability, CellTiter-Glo luminescence; at 20 µM (top of the series).
Experiment [11] can be described thus: sensitizers of A549 cells to miR-34 induction, primary screen, imaging, A549 dox-inducible miR-34, nuclei and caspase counts (AID 1347080;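 active = compounds whose cell count with miR-34 switched on is under 0.7 times the count with it off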). The note with it: A549 miR-34 inducible, Hoechst nuclei count, 48 h.
Experiment [12] in a line: phospholipid biosynthesis inhibitors in animal cells, primary screen, cell-based, LOPAC library, screen 4 (AID 1347384). The settings on record: phospholipid biosynthesis inhibition screen, at 10 µM.
Experiment [13] in a line: viability rescue of complex I mutant cybrids, primary screen, cell-based, galactose medium, ATP luminescence (AID 1645843;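 active = z-score of at least 1.8 in each of two replicates, scored against plate mean and spread of sample wells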;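 also: positive z means more ATP and so rescue of galactose-driven cybrid death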). The settings on record: complex I mutant cybrid cells, 72 h, stronger effect = higher value.
Experiment [14] in a line: survival rescue of mitochondrial mutant cells in low glucose, primary screen, MELAS cybrids, Rieske KO mouse fibroblasts, CellTiter-Glo (AID 1508586;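 active = mean z-score across replicates of 1.96 or higher in either the MELAS or the Rieske mutant cell line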;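 also: z relative to plate mean and SD of compound and empty wells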).
[15] abbreviates: stronger effect = lower value, cell number ratio, induced over uninduced.
Where [16] appears, read: measured here: relative caspase fold change +Dox/-Dox.
Setting [17] is: measured here: total cells with miR-34 induction, stronger effect = lower value.
Where [18] appears, read: measured here: total cells without miR-34 induction.

These results are taken from PubChem BioAssay.

“And” between values parts separate entries of the source, which are not always exact repeats. Equal values may be shown once. The source made the active and inactive calls. Unless noted, no rule for the calls is given here.

With `O=C(O)CP(=O)(O)O`, in [1], the inhibition was -3% (inactive). For the same molecule, the fluorescence ratio (interference) in [2] was 0.9 (inactive). For the same molecule, the nuclear beta-catenin stimulation was 4.8% (inactive) in [3] (at 10 µM) and 3.8% in experiment [3] (stimulation, at 2 µM). Moreover, the insulin secretion stimulation in [4] was 0.7% (inactive). Moreover, the viability decrease in experiment [5] is -14.8% (inactive). For the same molecule, the tube area decrease in [6] was -4.7% (inactive). Also, in experiment [7], the GLP1 secretion stimulation is 0.3% (inactive). Further, in experiment [8], the inhibition of viability was -1.37% (inactive). The viability decrease (inhibition) was 10.9% (inactive) in experiment [9] and -7.2% (inactive) in [10]. The fold change in experiment [11] (setting [15]) was 0.969 (inactive); in experiment [11] (setting [16]), 1.06. Moreover, the values for the cell count in experiment [11] (setting [17]) and in experiment [11] (setting [18]) were 9620 and 9930, respectively. Besides, in experiment [12], the result was inactive. Moreover, in experiment [13], the z-score is 1.15 (inactive).
For the molecule `CCN(CC)CCCN(c1ccccc1)C1Cc2ccccc2C1`, in [1], the inhibition was -1% (inactive). Besides, the fluorescence ratio (interference) in experiment [2] was 1 (inactive). In addition, the nuclear beta-catenin stimulation is -1.7% (inactive) in [3] (at 10 µM) and -1.3% in experiment [3] (stimulation, at 2 µM). Further, the insulin secretion stimulation in experiment [4] is 32.5% (active). Also, in [5], the viability decrease was 33.8% (inactive). The tube area decrease in [6] is 22.2% (inactive). Besides, the GLP1 secretion stimulation in [7] is -4.5% (inactive). In [8], the inhibition of viability was 50.6% (active). For the same molecule, the viability decrease (inhibition) in [9] is 53.5% (active); in [10], 32.5% (inactive). Also, the results for the fold change in experiment [11] (setting [15]) and in experiment [11] (setting [16]) were 1.07 (inactive) and 1.01, respectively. For the same molecule, the cell count in experiment [11] (setting [17]) was 8050; in experiment [11] (setting [18]) it was 7530. Moreover, the outcome in experiment [12] was inactive. The z-score in experiment [13] is -1.11 (inactive).
As for `COC(=O)C1=C(C)NC(C)=C(C(=O)OC(C)(C)CN(C)CCC(c2ccccc2)c2ccccc2)C1c1cccc([N+](=O)[O-])c1` (stereo not drawn), the inhibition in experiment [1] was 3% (inactive). Moreover, the fluorescence ratio (interference) in experiment [2] is 1 (inactive). Further, the nuclear beta-catenin stimulation in [3] (at 10 µM) is 22.4% (inactive); in [3] (stimulation, at 2 µM) it was -0.9%. For the same molecule, in [4], the insulin secretion stimulation is 1.3% (inactive). Moreover, the viability decrease in experiment [5] was 93.2% (active). The tube area decrease in [6] was 90.2% (active). Further, the GLP1 secretion stimulation in experiment [7] was -3.7% (inactive). In experiment [8], the inhibition of viability is 94% (active). Moreover, the viability decrease (inhibition) is 127% (active) in experiment [9] and 92.5% (active) in experiment [10]. The fold change in experiment [11] (setting [15]) is 1.26 (inactive) and 0.934 (inactive); in experiment [11] (setting [16]), 1.89 and 0.993. The cell count in experiment [11] (setting [17]) is 1980 and 4820; in [11] (setting [18]), 1570 and 5160. Also, in [12], the result was active. The z-score in [14] (MELAS cybrid survival, CellTiter-Glo 48 h, stronger effect = higher value) is -0.809 (inactive); in experiment [14] (Rieske KO mouse fibroblast survival, CellTiter-Glo 72 h), -0.0835; in experiment [13], -1.52 (inactive) and -2.66 (inactive).
As to `CSc1ccc(C(=O)c2[nH]c(=O)[nH]c2C)cc1`, the inhibition in experiment [1] was 0% (inactive). Moreover, in experiment [2], the fluorescence ratio (interference) is 1.1 (inactive). For the same molecule, the nuclear beta-catenin stimulation was 0.3% (inactive) in [3] (at 10 µM) and 0.1% in experiment [3] (stimulation, at 2 µM). Moreover, in experiment [4], the insulin secretion stimulation is 1.4% (inactive). In experiment [5], the viability decrease is -6.3% (inactive). In [6], the tube area decrease is -15.1% (inactive). In addition, the GLP1 secretion stimulation in [7] was 0.1% (inactive). The inhibition of viability in [8] is -7% (inactive). Also, the viability decrease (inhibition) in experiment [9] was 29% (inactive); in experiment [10], 9.15% (inactive). For the same molecule, the fold change is 0.968 (inactive) in experiment [11] (setting [15]) and 1.32 in experiment [11] (setting [16]). Besides, the cell count was determined as 8650 in experiment [11] (setting [17]) and 8940 in [11] (setting [18]). Moreover, in experiment [12], the outcome was inactive. Further, the z-score in experiment [13] was 0.31 (inactive).
Consider `CCCCCCCCCCCCCCC[C@H](O)[C@@H](N)CO`, for which the nuclear beta-catenin stimulation in experiment [3] (at 10 µM) was 43.1% (active); in [3] (stimulation, at 2 µM), 1.5%. Moreover, the insulin secretion stimulation in experiment [4] was 1% (inactive). Further, the viability decrease in experiment [5] is 72.1% (active). For the same molecule, the tube area decrease in experiment [6] is 17.5% (inactive). Besides, in [7], the GLP1 secretion stimulation is 7.7% (inactive). The inhibition of viability in experiment [8] is 69.8% (active). For the same molecule, the viability decrease (inhibition) in [9] was 143% (active); in experiment [10], 104% (active). The fold change in [11] (setting [15]) is 0.915 (inactive); in experiment [11] (setting [16]), 1.42. Further, the results for the cell count in experiment [11] (setting [17]) and in experiment [11] (setting [18]) were 5120 and 5600, respectively.

Usually inhibition stands for the relative decrease from the control value, in per cent.
